Reference: the supplement of paper PMC10849652
Targets with a hit are over-represented here; the source holds about 7,900 in all. About 0.6% of all pairs of compound and target were hits.

Key:
Assay in all cases: log2 fold change, soluble protein after heating vs DMSO (PISA); higher = thermal stabilisation; K562 cells, 10 uM, 30 min; active = over 0.2 and 3.5 SD of the protein, either way, in both replicates (recomputed)
[1] = compound: NC(=O)Nc1cc(-c2cccc(F)c2)sc1C(=O)N[C@H]1CCCNC1
How it was run: (§1)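 Soluble protein was quantified by TMTpro 16plex LC-MS/MS after channel sums were equalised. It was obtained as the supernatant after 21,000xg for 90 min from pooled aliquots of K562 cells (2×10^6 cells/mL, 10 μM compound, 30 min) heated for 3 min across 48°C-58°C and extracted in PBS with 0.5% NP-40 at 4°C. Thermal stability values are relative to control samples and come from duplicates. They are given as log2 fold changes.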

[2] = compound: NC(=O)c1cnc(N[C@@H]2CCCC[C@@H]2N)nc1Nc1cccc(-n2nccn2)c1
How it was run: as §1

[3] = compound: NC1(c2ccc(-c3nc4ccn5c(=O)[nH]nc5c4cc3-c3ccccc3)cc2)CCC1
How it was run: as §1

[4] = compound: NCC(=O)Nc1ccc(-n2nc(C(F)(F)F)cc2-c2ccc3c(ccc4ccccc43)c2)cc1
How it was run: as §1

entinostat = compound: Nc1ccccc1NC(=O)c1ccc(CNC(=O)OCc2cccnc2)cc1 [entinostat]
How it was run: as §1

vorinostat = compound: O=C(CCCCCCC(=O)Nc1ccccc1)NO [vorinostat]
How it was run: as §1

citarinostat = compound: O=C(CCCCCCNC(=O)c1cnc(N(c2ccccc2)c2ccccc2Cl)nc1)NO [citarinostat]
How it was run: as §1

silmitasertib = compound: O=C(O)c1ccc2c(c1)nc(Nc1cccc(Cl)c1)c1ccncc12 [silmitasertib]
How it was run: as §1

[5] = compound: O=C1NC(=O)C(c2cnc3ccccn23)=C1c1cn2c3c(cc(F)cc13)CN(C(=O)N1CCCCC1)CC2
How it was run: as §1

[6] = compound: c1cc(OCCN2CCCCC2)cc(-c2n[nH]c3ccc(-c4nnc[nH]4)cc23)c1
How it was run: as §1

Measured: log2 fold change

LMNA (UniProt P02545)
inactive: [1] 0.205 | [2] -0.013 | [3] 0.024 | [4] 0.047 | entinostat -0.004 | vorinostat -0.026 | citarinostat 0.039 | silmitasertib 0.015 | [5] -0.075 | [6] -0.068

MFSD11 (UniProt O43934)
inactive: [1] 0.035 | [2] 0.038 | [3] -0.202 | [4] 0.002 | entinostat -0.112 | vorinostat -0.028 | citarinostat -0.096 | silmitasertib 0.044 | [5] -0.04 | [6] 0.063

LUC7L (UniProt Q9NQ29)
Sequence of UniProt Q9NQ29 (Q9NQ29 whole entry, looked up): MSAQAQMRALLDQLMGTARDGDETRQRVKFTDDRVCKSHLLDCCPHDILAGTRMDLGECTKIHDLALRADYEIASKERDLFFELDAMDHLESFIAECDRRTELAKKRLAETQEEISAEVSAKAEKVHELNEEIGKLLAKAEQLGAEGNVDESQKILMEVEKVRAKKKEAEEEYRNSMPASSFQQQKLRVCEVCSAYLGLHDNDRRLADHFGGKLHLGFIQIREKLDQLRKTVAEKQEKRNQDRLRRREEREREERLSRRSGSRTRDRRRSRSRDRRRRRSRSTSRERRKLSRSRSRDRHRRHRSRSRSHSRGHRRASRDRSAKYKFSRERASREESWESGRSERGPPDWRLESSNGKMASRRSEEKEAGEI
inactive: [1] -0.061 | [2] 0.011 | [3] 0.17 | [4] -0.043 | entinostat -0.01 | vorinostat -0.058 | citarinostat -0.052 | silmitasertib -0.006 | [5] 0.133 | [6] -0.095

IMMT isoform 4 (UniProt Q16891)
inactive: [1] -0.022 | [2] -0.083 | [3] -0.132 | [4] -0.056 | entinostat 0.021 | vorinostat 0.008 | citarinostat 0.007 | silmitasertib -0.038 | [5] -0.031 | [6] -0.035

IGF2R (UniProt P11717)
active: [3] -0.546
inactive: [1] -0.032 | [2] 0.03 | [4] 0.006 | entinostat -0.008 | vorinostat 0 | citarinostat 0.07 | silmitasertib 0.021 | [5] -0.063 | [6] -0.184

LARP4B (UniProt Q92615)
inactive: [1] 0.028 | [2] -0.042 | [3] 0.048 | [4] 0.022 | entinostat 0.038 | vorinostat 0.027 | citarinostat -0.001 | silmitasertib 0.008 | [5] 0.086 | [6] -0.112

LMBRD1 (UniProt Q9NUN5)
Sequence of UniProt Q9NUN5 (Q9NUN5 whole entry, looked up): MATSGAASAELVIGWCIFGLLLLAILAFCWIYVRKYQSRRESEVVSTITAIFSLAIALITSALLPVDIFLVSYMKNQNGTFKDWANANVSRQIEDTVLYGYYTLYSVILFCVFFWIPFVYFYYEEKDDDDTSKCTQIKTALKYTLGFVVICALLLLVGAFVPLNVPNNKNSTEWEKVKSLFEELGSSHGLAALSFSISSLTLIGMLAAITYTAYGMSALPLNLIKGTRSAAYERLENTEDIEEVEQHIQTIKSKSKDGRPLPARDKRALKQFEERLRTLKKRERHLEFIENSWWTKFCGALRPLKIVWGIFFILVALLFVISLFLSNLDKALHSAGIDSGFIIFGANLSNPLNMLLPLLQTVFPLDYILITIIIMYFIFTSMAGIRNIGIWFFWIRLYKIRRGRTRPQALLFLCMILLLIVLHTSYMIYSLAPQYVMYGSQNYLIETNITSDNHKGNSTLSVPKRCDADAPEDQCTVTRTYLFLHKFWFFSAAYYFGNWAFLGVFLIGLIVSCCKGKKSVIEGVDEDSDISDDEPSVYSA
inactive: [1] 0.006 | [2] 0.046 | [3] -0.243 | [4] -0.162 | entinostat 0.099 | vorinostat 0.048 | citarinostat 0.048 | silmitasertib -0.028 | [5] -0.003 | [6] 0.049

MAP3K20 (UniProt Q9NYL2)
Sequence of UniProt Q9NYL2 (Q9NYL2 whole entry, looked up): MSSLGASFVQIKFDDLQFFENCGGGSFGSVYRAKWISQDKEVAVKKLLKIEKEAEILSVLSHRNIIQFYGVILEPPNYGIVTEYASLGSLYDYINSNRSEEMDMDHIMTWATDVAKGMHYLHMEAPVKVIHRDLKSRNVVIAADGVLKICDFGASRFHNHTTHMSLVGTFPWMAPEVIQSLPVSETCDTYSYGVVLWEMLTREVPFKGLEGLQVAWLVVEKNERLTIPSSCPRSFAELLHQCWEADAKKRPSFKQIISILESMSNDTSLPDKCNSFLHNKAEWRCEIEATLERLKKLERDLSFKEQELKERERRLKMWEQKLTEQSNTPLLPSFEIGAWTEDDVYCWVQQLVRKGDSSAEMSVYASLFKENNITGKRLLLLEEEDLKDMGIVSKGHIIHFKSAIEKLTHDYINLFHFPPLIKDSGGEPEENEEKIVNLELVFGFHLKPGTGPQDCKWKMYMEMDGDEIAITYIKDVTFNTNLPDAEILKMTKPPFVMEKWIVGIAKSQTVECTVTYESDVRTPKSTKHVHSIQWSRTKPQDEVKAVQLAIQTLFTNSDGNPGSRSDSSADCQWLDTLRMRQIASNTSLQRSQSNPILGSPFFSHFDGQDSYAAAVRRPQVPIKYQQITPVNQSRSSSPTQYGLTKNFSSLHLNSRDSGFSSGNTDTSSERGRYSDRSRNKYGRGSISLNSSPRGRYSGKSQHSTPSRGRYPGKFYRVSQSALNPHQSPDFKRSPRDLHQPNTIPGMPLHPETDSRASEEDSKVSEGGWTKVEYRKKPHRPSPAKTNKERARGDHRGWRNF
inactive: [1] -0.008 | [2] 0.035 | [3] -0.012 | [4] -0.03 | entinostat 0.019 | vorinostat 0 | citarinostat 0.002 | silmitasertib 0.031 | [5] 0.026 | [6] -0.09

MAD2L1 (UniProt Q13257)
inactive: [1] -0.013 | [2] -0.09 | [3] -0.193 | [4] -0.124 | entinostat 0.036 | vorinostat 0.021 | citarinostat 0.014 | silmitasertib 0.072 | [5] -0.032 | [6] 0.006

LARP7 isoform 3 (UniProt Q4G0J3)
inactive: [1] -0.011 | [2] -0.116 | [3] -0.129 | [4] -0.019 | entinostat -0.007 | vorinostat 0.082 | citarinostat 0.043 | silmitasertib 0.03 | [5] -0.034 | [6] -0.065

KIF2C (UniProt Q99661)
inactive: [1] -0.024 | [2] 0 | [3] -0.053 | [4] -0.068 | entinostat 0.095 | vorinostat 0.122 | citarinostat 0.156 | silmitasertib -0.009 | [5] -0.005 | [6] -0.001

MED16 (UniProt Q9Y2X0)
inactive: [1] 0.108 | [2] 0.021 | [3] -0.005 | [4] -0.044 | entinostat -0.047 | vorinostat 0.107 | citarinostat -0.094 | silmitasertib 0.026 | [5] 0.06 | [6] -0.117

IGFBP2 (UniProt P18065)
Sequence of UniProt P18065 (P18065 whole entry, looked up): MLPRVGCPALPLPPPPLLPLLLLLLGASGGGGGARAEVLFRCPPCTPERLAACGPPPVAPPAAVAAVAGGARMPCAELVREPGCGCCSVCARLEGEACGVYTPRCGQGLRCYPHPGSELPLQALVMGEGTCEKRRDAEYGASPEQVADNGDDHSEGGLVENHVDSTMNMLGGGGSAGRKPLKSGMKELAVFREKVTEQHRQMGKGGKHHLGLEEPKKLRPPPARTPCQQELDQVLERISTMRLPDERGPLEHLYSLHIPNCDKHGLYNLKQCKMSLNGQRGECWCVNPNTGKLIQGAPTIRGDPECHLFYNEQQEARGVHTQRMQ
inactive: [1] 0.026 | [2] -0.043 | [3] -0.242 | [4] -0.037 | entinostat 0.04 | vorinostat 0.351 | citarinostat -0.068 | silmitasertib 0.267 | [5] -0.143 | [6] 0.064

KIF21A isoform 4 (UniProt Q7Z4S6)
inactive: [1] -0.068 | [2] 0.055 | [3] -0.049 | [4] -0.093 | entinostat 0.01 | vorinostat 0.012 | citarinostat 0.002 | silmitasertib 0.033 | [5] 0.213 | [6] -0.087

LYPLA2 (UniProt O95372)
Sequence of UniProt O95372 (O95372 whole entry, looked up): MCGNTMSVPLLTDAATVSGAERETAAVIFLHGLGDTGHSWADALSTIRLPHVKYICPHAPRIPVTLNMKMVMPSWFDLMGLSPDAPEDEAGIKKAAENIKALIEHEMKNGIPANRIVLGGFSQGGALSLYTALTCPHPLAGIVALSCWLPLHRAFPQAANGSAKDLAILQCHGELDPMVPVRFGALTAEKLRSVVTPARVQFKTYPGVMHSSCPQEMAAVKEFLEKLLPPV
inactive: [1] 0.02 | [2] 0.043 | [3] -0.031 | [4] 0.09 | entinostat 0.114 | vorinostat -0.065 | citarinostat 0.018 | silmitasertib -0.048 | [5] 0 | [6] 0.036

KLHL18 (UniProt O94889)
Sequence of UniProt O94889 (O94889 whole entry, looked up): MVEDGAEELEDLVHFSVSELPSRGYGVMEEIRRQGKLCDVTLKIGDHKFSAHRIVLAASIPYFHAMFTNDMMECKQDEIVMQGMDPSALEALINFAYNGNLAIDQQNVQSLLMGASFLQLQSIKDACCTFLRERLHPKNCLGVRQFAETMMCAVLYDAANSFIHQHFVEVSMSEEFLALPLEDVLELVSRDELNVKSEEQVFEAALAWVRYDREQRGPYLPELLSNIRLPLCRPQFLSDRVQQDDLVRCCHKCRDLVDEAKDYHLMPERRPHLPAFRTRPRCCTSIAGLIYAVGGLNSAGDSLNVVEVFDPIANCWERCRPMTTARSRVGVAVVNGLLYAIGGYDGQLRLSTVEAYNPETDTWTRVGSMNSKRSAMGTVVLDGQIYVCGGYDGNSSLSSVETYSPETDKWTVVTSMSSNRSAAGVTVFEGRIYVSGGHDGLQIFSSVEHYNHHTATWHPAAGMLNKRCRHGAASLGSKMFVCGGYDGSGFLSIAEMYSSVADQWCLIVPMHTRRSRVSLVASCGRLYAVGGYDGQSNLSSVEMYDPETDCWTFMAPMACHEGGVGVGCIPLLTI
inactive: [1] 0.132 | [2] -0.034 | [3] -0.145 | [4] -0.123 | entinostat -0.045 | vorinostat 0.137 | citarinostat 0.123 | silmitasertib -0.029 | [5] -0.014 | [6] -0.022

MCCC2 (UniProt Q9HCC0)
inactive: [1] 0.047 | [2] -0.014 | [3] 0.036 | [4] 0.06 | entinostat 0.005 | vorinostat -0.043 | citarinostat 0.083 | silmitasertib 0.025 | [5] 0.006 | [6] -0.024

KDM5D isoform 3 (UniProt Q9BY66)
Sequence of UniProt Q9BY66 (Q9BY66 whole entry, looked up): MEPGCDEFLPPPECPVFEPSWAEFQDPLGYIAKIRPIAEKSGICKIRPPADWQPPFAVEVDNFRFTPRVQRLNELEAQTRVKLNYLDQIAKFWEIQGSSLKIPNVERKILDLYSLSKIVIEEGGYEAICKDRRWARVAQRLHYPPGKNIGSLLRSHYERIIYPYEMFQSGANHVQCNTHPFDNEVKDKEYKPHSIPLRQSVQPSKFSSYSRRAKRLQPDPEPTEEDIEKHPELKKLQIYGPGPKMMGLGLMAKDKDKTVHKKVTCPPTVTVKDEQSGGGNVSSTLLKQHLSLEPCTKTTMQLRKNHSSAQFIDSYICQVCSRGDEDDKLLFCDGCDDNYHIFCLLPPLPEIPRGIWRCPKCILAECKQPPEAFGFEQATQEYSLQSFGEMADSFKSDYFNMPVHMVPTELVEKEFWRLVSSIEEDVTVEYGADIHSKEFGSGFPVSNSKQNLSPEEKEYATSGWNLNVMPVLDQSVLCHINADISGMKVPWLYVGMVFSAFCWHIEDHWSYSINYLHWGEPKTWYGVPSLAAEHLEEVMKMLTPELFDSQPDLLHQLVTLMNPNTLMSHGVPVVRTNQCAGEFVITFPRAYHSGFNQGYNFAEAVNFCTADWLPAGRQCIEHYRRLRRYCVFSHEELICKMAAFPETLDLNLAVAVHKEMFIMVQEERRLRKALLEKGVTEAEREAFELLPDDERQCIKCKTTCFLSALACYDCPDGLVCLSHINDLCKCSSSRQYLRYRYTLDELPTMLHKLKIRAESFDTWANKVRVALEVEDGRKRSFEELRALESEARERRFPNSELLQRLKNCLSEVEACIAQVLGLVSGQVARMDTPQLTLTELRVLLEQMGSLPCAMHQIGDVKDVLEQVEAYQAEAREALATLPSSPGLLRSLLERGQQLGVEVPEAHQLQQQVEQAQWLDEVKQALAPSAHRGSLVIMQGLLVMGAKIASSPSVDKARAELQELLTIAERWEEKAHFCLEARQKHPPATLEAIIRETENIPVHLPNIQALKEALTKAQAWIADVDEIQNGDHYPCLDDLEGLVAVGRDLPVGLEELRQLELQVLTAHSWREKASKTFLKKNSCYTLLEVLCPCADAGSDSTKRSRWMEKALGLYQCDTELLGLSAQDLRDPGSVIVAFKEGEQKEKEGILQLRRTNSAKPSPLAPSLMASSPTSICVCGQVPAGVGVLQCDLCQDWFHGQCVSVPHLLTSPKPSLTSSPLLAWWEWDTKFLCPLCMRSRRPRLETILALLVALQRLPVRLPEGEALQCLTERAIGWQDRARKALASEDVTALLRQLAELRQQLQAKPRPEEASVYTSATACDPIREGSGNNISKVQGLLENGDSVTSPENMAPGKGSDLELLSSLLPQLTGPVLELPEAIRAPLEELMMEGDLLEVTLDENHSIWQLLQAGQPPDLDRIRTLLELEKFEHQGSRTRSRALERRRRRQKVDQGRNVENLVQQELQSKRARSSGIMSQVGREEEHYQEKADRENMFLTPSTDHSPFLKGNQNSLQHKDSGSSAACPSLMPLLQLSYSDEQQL
inactive: [1] -0.038 | [2] -0.012 | [3] -0.134 | [4] -0.025 | entinostat 0.135 | vorinostat 0.006 | citarinostat 0.198 | silmitasertib 0.176 | [5] 0 | [6] -0.096

MCUR1 (UniProt Q96AQ8)
Sequence of UniProt Q96AQ8 (Q96AQ8 whole entry, looked up): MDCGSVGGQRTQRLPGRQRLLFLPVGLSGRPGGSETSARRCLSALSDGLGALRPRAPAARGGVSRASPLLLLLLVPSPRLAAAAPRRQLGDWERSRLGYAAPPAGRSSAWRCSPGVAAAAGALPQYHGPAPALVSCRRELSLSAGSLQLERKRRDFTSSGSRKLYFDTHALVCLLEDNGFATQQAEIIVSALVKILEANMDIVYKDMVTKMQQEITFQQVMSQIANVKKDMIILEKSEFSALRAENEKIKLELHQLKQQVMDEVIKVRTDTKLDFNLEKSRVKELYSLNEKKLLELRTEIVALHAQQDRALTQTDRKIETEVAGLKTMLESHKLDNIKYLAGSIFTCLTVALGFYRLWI
inactive: [1] -0.043 | [2] -0.048 | [3] 0.011 | [4] 0.01 | entinostat -0.028 | vorinostat -0.026 | citarinostat -0.001 | silmitasertib -0.023 | [5] -0.036 | [6] -0.018

KDM1A isoform 2 (UniProt O60341)
inactive: [1] 0.055 | [2] -0.038 | [3] -0.063 | [4] 0.012 | entinostat 0.155 | vorinostat 0.135 | citarinostat 0.007 | silmitasertib 0 | [5] -0.063 | [6] -0.064

KIFBP (UniProt Q96EK5)
inactive: [1] 0.002 | [2] -0.166 | [3] -0.117 | [4] -0.091 | entinostat 0.059 | vorinostat 0.088 | citarinostat 0.043 | silmitasertib -0.02 | [5] 0.024 | [6] -0.056

ILF3 isoform 7 (UniProt Q12906)
inactive: [1] -0.056 | [2] 0.055 | [3] 0.17 | [4] 0.107 | entinostat -0.083 | vorinostat -0.052 | citarinostat -0.053 | silmitasertib 0.189 | [5] 0.32 | [6] -0.105

KCT2 (UniProt Q8NC54)
Sequence of UniProt Q8NC54 (Q8NC54 whole entry, looked up): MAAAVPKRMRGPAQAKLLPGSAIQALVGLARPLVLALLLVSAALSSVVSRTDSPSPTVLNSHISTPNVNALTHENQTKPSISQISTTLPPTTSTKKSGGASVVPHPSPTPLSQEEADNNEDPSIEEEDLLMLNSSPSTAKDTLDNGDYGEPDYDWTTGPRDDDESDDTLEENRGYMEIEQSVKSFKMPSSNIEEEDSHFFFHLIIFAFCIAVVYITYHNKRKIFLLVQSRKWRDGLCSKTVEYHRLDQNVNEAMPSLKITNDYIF
inactive: [1] 0.047 | [2] -0.029 | [4] 0.013 | entinostat -0.054 | vorinostat 0.022 | citarinostat 0.05 | silmitasertib 0.035 | [5] 0.047 | [6] -0.02
active: [3] -0.378

MAP2K1 (UniProt Q02750)
inactive: [1] -0.028 | [2] -0.062 | [3] -0.011 | [4] -0.027 | entinostat -0.004 | vorinostat 0.035 | citarinostat 0.022 | silmitasertib -0.064 | [5] -0.061 | [6] -0.035

KTN1 (UniProt Q86UP2)
inactive: [1] 0.036 | [2] 0.06 | [3] 0.035 | [4] -0.038 | entinostat 0.05 | vorinostat 0.027 | citarinostat 0.033 | silmitasertib 0.06 | [5] 0.148 | [6] -0.189

KIF3A (UniProt Q9Y496)
inactive: [1] 0.075 | [2] 0.078 | [3] -0.011 | [4] -0.014 | entinostat -0.011 | vorinostat -0.137 | citarinostat -0.076 | silmitasertib -0.068 | [5] -0.048 | [6] -0.051

LDAH isoform 2 (UniProt Q9H6V9)
inactive: [1] -0.049 | [2] 0.018 | [4] -0.041 | entinostat 0.014 | vorinostat -0.011 | citarinostat 0.061 | silmitasertib 0.014 | [5] -0.16 | [6] -0.057
active: [3] 0.979

MIER1 isoform 12 (UniProt Q8N108)
inactive: [1] -0.026 | [2] -0.03 | [3] -0.074 | [4] -0.025 | silmitasertib -0.017 | [5] -0.066 | [6] -0.061
active: entinostat 0.292 | vorinostat 0.28 | citarinostat 0.273

LIMA1 isoform 4 (UniProt Q9UHB6)
inactive: [1] 0.062 | [2] -0.045 | [3] 0.081 | [4] 0.006 | entinostat 0.004 | vorinostat 0.067 | citarinostat -0.024 | silmitasertib -0.006 | [5] -0.073 | [6] -0.012
